Experimental findings from the supplement of paper PMC10849652 are described below.

Of roughly 7,900 targets only a part is listed; those with a hit were picked by preference. About 0.6% of all pairs of compound and target were hits.

UniProt O14976, sequence (O14976 whole entry, looked up): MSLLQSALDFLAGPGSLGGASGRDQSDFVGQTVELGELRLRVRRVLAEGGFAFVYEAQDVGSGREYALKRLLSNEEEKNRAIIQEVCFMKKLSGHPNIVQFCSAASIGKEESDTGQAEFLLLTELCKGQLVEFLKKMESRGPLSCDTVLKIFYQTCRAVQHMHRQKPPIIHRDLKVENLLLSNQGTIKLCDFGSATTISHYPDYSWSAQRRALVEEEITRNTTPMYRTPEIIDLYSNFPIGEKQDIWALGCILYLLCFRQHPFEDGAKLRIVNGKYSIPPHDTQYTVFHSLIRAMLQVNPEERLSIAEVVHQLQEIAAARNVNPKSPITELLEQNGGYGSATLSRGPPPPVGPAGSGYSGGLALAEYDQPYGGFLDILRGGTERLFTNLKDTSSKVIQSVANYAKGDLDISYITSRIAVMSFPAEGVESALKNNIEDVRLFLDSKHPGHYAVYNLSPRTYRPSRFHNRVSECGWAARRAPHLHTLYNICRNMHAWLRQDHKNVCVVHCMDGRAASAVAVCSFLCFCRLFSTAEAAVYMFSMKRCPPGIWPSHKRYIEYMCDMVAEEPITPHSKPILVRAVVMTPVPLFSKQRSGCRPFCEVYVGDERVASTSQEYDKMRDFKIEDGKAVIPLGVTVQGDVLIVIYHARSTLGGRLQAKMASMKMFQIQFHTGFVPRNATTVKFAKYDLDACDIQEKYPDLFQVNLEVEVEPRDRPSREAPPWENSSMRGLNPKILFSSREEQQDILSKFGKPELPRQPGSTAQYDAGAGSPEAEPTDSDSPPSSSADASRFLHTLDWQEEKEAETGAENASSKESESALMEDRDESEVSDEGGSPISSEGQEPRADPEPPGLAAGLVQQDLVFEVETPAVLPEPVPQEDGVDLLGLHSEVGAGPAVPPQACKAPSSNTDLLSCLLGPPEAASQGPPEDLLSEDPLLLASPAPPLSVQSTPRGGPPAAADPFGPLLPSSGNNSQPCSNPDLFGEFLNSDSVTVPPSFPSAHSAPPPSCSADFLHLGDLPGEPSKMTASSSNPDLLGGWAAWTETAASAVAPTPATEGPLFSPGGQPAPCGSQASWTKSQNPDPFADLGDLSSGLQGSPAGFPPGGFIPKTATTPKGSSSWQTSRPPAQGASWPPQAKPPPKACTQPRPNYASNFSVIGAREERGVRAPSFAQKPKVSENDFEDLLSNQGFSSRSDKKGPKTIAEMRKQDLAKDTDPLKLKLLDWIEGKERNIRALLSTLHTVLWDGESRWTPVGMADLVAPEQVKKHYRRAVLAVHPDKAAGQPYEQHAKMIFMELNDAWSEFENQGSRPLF
UniProt Q9Y613, sequence (Q9Y613 whole entry, looked up): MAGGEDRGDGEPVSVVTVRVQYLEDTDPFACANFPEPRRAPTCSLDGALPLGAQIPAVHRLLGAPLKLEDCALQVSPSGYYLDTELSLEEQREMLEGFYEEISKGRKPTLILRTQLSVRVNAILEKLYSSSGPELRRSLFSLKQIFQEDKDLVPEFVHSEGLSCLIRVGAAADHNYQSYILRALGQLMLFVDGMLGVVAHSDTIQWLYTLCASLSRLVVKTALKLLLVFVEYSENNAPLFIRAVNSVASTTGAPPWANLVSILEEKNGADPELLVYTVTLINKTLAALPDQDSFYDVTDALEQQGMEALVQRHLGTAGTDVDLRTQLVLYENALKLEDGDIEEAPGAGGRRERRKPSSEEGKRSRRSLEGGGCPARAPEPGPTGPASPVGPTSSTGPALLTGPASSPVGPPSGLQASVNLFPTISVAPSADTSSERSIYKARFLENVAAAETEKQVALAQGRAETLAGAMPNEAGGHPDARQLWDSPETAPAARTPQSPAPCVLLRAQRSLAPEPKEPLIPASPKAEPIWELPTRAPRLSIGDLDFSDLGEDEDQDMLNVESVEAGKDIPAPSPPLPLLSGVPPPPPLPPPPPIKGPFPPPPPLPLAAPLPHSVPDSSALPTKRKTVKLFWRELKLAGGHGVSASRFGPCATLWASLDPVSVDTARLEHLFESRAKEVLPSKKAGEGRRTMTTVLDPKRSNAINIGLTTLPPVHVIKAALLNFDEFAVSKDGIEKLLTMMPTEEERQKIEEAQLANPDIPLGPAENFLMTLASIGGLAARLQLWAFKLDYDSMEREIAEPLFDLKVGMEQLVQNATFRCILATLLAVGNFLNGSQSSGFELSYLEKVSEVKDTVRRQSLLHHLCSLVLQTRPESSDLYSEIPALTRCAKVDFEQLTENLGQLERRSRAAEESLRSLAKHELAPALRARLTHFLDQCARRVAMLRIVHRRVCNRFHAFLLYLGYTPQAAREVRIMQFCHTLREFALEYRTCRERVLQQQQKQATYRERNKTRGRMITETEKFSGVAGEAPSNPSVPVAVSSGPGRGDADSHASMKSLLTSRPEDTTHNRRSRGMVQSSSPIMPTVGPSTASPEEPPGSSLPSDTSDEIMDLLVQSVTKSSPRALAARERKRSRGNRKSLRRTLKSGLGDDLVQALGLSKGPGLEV
UniProt O15117, sequence (O15117 whole entry, looked up): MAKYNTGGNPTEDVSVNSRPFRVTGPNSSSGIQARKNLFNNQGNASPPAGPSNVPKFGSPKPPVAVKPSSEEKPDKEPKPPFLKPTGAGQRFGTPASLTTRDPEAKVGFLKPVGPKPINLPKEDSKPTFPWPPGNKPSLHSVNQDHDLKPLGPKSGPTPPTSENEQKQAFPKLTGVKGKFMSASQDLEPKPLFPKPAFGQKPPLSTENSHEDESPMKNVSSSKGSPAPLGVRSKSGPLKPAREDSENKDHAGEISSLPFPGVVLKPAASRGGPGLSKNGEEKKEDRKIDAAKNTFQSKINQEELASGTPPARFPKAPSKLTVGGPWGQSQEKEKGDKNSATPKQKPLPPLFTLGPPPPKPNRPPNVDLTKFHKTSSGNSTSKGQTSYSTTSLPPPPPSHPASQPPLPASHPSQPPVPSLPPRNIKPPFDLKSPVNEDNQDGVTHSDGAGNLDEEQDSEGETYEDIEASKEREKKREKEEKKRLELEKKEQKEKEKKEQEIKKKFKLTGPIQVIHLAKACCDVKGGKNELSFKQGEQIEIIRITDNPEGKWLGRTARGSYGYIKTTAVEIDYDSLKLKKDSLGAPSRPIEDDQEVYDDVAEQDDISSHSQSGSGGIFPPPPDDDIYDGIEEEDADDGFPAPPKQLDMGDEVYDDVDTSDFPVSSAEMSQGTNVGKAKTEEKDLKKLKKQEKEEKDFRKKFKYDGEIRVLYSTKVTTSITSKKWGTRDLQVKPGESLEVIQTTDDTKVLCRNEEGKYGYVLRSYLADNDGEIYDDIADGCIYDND
UniProt O60725, sequence (O60725 whole entry, looked up): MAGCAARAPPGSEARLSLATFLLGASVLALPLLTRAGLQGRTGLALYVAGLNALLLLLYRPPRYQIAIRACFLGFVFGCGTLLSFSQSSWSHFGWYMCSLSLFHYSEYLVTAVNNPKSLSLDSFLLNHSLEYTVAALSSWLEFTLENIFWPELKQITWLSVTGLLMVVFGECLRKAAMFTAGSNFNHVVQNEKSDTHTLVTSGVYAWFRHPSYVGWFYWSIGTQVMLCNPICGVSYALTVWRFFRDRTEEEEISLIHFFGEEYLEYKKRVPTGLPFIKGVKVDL
UniProt Q7Z4V5, sequence (Q7Z4V5 whole entry, looked up): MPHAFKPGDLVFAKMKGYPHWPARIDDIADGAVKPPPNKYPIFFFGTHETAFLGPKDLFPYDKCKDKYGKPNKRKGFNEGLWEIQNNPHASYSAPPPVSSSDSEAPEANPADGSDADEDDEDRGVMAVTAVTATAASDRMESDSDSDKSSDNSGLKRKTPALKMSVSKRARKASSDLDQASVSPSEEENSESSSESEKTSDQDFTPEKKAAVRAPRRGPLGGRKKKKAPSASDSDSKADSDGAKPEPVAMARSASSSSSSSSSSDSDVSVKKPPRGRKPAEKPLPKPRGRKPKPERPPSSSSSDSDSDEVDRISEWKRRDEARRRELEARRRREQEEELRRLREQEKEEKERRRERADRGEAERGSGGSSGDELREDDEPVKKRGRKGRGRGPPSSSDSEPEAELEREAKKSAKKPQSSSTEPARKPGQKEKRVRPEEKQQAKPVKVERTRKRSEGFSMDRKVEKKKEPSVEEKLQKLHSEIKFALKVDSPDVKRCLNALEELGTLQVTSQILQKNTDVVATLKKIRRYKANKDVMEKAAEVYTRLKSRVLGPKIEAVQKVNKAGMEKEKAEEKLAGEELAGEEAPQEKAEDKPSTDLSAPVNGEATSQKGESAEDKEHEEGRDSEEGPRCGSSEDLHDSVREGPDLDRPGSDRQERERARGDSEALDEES
UniProt P06865, sequence (P06865 whole entry, looked up): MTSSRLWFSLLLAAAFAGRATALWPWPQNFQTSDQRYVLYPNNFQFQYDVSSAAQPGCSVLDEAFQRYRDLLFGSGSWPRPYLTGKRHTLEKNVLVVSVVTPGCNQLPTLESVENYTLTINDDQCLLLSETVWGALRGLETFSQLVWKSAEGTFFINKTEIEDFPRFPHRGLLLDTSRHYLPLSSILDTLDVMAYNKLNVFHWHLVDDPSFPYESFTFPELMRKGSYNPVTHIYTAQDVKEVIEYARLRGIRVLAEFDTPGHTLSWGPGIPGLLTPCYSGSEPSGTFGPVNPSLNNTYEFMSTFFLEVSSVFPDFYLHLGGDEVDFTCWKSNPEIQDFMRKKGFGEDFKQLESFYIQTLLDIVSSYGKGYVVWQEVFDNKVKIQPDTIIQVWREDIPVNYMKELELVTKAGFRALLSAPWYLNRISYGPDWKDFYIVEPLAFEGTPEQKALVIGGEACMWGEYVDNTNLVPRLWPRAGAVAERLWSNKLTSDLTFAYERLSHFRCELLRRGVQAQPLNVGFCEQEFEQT
UniProt Q53GQ0, sequence (Q53GQ0 whole entry, looked up): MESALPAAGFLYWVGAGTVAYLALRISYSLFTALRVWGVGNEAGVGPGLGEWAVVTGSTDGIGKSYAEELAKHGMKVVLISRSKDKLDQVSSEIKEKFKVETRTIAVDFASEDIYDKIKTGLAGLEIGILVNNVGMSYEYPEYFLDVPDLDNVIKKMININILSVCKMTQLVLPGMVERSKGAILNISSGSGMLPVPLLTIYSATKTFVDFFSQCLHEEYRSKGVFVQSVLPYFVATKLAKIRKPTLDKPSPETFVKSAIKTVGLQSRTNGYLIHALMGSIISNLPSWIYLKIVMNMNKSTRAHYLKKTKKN

Compound in this test: CNC(=O)C1=CC=CC=C1NC2=NC(=NC=C2Cl)NC3=C(C=C(C=C3)N4CCOCC4)OC
As to the kind of experiment: log2 fold change, soluble protein after heating vs DMSO (PISA); higher = thermal stabilisation; K562 cells, 10 uM, 30 min; active = over 0.2 and 3.5 SD of the protein, either way, in both replicates (recomputed). The method in brief:
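K562 cells at 2×10^6 cells/mL were treated with 10 μM compound for 30 min. Aliquots were heated for 3 min across 48°C-58°C, pooled, and extracted in PBS with 0.5% NP-40 at 4°C; soluble protein was the supernatant after 21,000xg for 90 min. Soluble protein was quantified by TMTpro 16plex LC-MS/MS with channel sums equalised, and reported as log2 fold change in thermal stability against DMSO controls, with values from duplicates.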
Regarding FHOD1 (UniProt Q9Y613), the log2 fold change was -0.027 (inactive).
The value for GLB1 (UniProt P16278) was 0.034 (inactive); that for HDGFL2 (UniProt Q7Z4V5) was -0.061 (inactive); that for FYB1 isoform 3 (UniProt O15117) was 0 (inactive).
The figure for GSTT1 (UniProt P30711) is -0.029 (inactive).
As for HEXA (UniProt P06865), the log2 fold change is -0.012 (inactive).
Turning to GLUL (UniProt P15104), the log2 fold change was 0.142 (inactive).
HS1BP3 (UniProt Q53T59): the log2 fold change is -0.005 (inactive).
As for ICMT (UniProt O60725), the log2 fold change is 0.061 (inactive).
As for HNRNPH2 (UniProt P55795), the log2 fold change is -0.079 (inactive).
On to GGA2 (UniProt Q9UJY4), for which the log2 fold change is -0.025 (inactive).
With GBA2 (UniProt Q9HCG7), the log2 fold change is -0.012 (inactive).
HK2 (UniProt P52789): the log2 fold change was -0.334 (active).
For GMEB2 (UniProt Q9UKD1), the log2 fold change is -0.065 (inactive).
Take IFRD1 (UniProt O00458): the log2 fold change was 0.042 (inactive).
As to GAK (UniProt O14976), the log2 fold change is 1.11 (inactive).
Regarding HDAC7 isoform 5 (UniProt Q8WUI4), the log2 fold change is -0.2 (inactive).
The figure for HNRNPUL1 (UniProt Q9BUJ2) is 0.008 (inactive); for HSD17B12 (UniProt Q53GQ0) it is 0.005 (inactive).
As to GBF1 (UniProt Q92538), the log2 fold change is -0.024 (inactive).
Turning to HSPA8 (UniProt E9PN89), the log2 fold change is -0.057 (inactive).
As for GOLGB1 isoform 2 (UniProt Q14789), the log2 fold change is 0.048 (inactive).
Take GLRX3 (UniProt O76003): the log2 fold change was 0.053 (inactive).
